{"source": "PubChem BioAssay AID1851", "about": "(National Center for Advancing Translational Sciences (NCATS), 2009)", "note": "Several values for one entry are separate records, joined by “and”; a condition that tells them apart may be missing. Equal entries are not always repeated. The whole screen tested about 16,000 compounds, of which about 2,600 (16%) were called active. Another 20% or so got no clear call; they are omitted. Calls come from the whole dose curve; as a rule, active = well fitted curve in the direction sought with a large enough effect; inconclusive = small, poorly fitted or top-dose-only effect, or effect the other way; inactive = no such curve, though single readings can be large or run the other way. Not all results are given here. % is set by controls: 0 for no effect and ±100 for the full control effect."}
{"biological_target": "Cytochrome P450 2D6 (Homo sapiens) (UniProt P10635)", "sequence (P10635 whole entry, looked up)": "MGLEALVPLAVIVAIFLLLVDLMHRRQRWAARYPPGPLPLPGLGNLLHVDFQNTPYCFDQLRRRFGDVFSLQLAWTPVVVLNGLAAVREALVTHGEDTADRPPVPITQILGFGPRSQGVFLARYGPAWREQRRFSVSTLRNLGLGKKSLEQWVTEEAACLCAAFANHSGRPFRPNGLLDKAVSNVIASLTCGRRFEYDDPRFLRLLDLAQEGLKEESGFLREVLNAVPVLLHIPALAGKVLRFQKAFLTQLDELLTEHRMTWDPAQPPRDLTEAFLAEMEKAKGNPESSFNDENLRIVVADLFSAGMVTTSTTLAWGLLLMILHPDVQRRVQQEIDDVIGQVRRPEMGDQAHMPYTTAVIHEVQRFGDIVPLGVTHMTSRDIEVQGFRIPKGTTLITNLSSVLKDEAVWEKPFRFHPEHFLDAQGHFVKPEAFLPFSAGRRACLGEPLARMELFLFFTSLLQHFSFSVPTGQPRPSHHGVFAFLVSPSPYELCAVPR", "experiment": "Cytochrome panel assay with activity outcomes", "details": "recombinant CYP, pro-luciferin dealkylation, luminescence, p450-cyp2d6; series mostly up to 57.1 µM; activity, negative = inhibition: at the top concentration"}
{"compound": "Cc1ccccc1NC1=C(C(=O)c2ccccc2)N(C)S(=O)(=O)c2ccccc21", "activity, negative = inhibition": "-1.01% (inactive)"}
{"compound": "Cc1cc(C)n(CC(=O)N/N=C/c2ccco2)n1", "AC50": "inactive"}
{"compound": "CC1(C)CC(=O)c2cnc(N)nc2C1", "activity, negative = inhibition": "32.6% (inactive)"}
{"compound": "CCCCCCCCCCCCCCCC[N+](C)(C)CCN(Cc1ccc(OC)cc1)c1ncccn1", "AC50": "12.6 µM (active)"}
{"compound": "O=C(O)C12CC3(C(=O)O)CC(C(=O)O)(CC(C(=O)O)(C1)C3=O)C2=O", "activity, negative = inhibition": "-4.61% [at 11.4 µM] (inactive)"}
{"compound": "Cc1oc(-c2ccccc2F)nc1CSCC(=O)NCc1ccc2c(c1)OCO2", "AC50": "2.24 µM (active)"}
{"compound": "CC(CCc1ccccc1)NC(=O)C(=O)NCCO", "note": "(stereo not given)", "activity, negative = inhibition": "22.2% (inactive)"}
{"compound": "CN(CC(=O)O)Cc1c(O)c(Cl)cc(Cl)c1Cl", "activity, negative = inhibition": "8.14% [at 11.4 µM] (inactive)"}
{"compound": "CO[C@@H]1COC(=O)[C@H](COCc2ccccc2)NC(=O)C/C=C\\[C@@H](C)[C@H](OC)COC(=O)[C@@H](C)NC(=O)C/C=C\\[C@H]1C", "activity, negative = inhibition": "0.0549% [at 11.4 µM] (inactive)"}
{"compound": "OC[C@@H](O)[C@@H](O)[C@@H](O)[C@@H](O)c1nc2ccc(Cl)cc2[nH]1", "activity, negative = inhibition": "19.4% [at 11.4 µM] (inactive)"}
{"compound": "O=C1C2Sc3[nH]c(=O)sc3C(c3ccccc3)C2C(=O)N1c1ccccc1", "note": "(stereo not given)", "activity, negative = inhibition": "-14.8% (inactive)"}
{"compound": "CO[C@H]1[C@@H](OC(N)=O)[C@H](O)[C@@H](Oc2ccc3c(O)c(NC(=O)c4ccc(O)c(CC=C(C)C)c4)c(=O)oc3c2C)OC1(C)C", "activity, negative = inhibition": "-8.34% [at 25.6 µM] (inactive)"}
{"compound": "Cc1cnc(CNc2cc(-c3cccnc3)ncn2)cn1", "activity, negative = inhibition": "-6.26% (inactive)"}
{"compound": "Cc1ccc(OCCCN2C(=O)C(=O)c3cccc(C)c32)cc1", "AC50": "14.1 µM (active)"}
{"compound": "Nc1nc(N)nc(CC(=O)O)n1", "activity, negative = inhibition": "-1.79% [at 11.4 µM] (inactive)"}
{"compound": "O=C1C[C@@H](O)[C@@H](O)[C@H]2[C@@H]3C(=O)N(C4CCCCC4)C(=O)[C@@H]3CC[C@H]12", "activity, negative = inhibition": "9.04% [at 11.4 µM] (inactive) and 6.81% [at 11.4 µM] (inactive) and 7.19% [at 11.4 µM] (inactive)"}
{"compound": "CO[C@@H]1/C=C\\CC(=O)N[C@@H](C)C(=O)OC[C@@H](OC)[C@H](C)/C=C\\CC(=O)OC[C@H]1C", "activity, negative = inhibition": "10.8% [at 11.4 µM] (inactive)"}
{"compound": "COc1ccc(C)cc1NC(=O)CSc1nnc(-c2ccc(OC)c(OC)c2)n1N", "activity, negative = inhibition": "-12.9% (inactive)"}
{"compound": "O=C(c1cnccn1)N1CCC2(CCN(Cc3nccs3)CC2)CC1", "activity, negative = inhibition": "-16.7% (inactive)"}
{"compound": "CC1=N[C@@](C)(COC(=O)[C@]2(C)N[C@](C)(CO)CO2)COC1=O", "activity, negative = inhibition": "10% [at 11.4 µM] (inactive)"}
{"compound": "O=C(CCc1ccccc1)NCc1cccnc1", "activity, negative = inhibition": "-16.4% (inactive)"}
{"compound": "Cc1cc(NC(=O)CSc2n[nH]c(-c3cccs3)n2)no1", "activity, negative = inhibition": "-3.95% (inactive)"}
{"compound": "CC(C)NC(=O)c1ccc(-c2cccc(C(F)(F)F)c2)o1", "activity, negative = inhibition": "-3.7% (inactive)"}
{"compound": "Cn1c(=N)c(S(=O)(=O)c2ccc(F)cc2)cc2c(=O)n3ccccc3nc21", "AC50": "3.16 µM (active)"}
{"compound": "CS(=O)(=O)Nc1ccc([N+](=O)[O-])cc1OC1CCCCC1", "AC50": "0.0501 µM (active)"}
{"compound": "Cc1ccc(-c2ccnc(=S)[nH]2)cc1", "activity, negative = inhibition": "-14.8% (inactive)"}
{"compound": "COc1ccc(CCn2c(C)cc(C(=O)CSc3nc(N)cc(=O)[nH]3)c2C)cc1", "activity, negative = inhibition": "-25.3% (inactive)"}
{"compound": "CS(=O)(=O)N1N=C(c2ccc(Br)cc2)CC1c1ccc2c(c1)OCO2", "note": "(stereo not given)", "AC50": "0.631 µM (active)"}
{"compound": "Cc1cc(Br)cc(C)c1OCCCCN(C)C", "AC50": "2 µM (active)"}
{"compound": "COc1ccc(Oc2nc(C)cc(C)c2S(=O)(=O)c2ccc(C)cc2)cc1", "activity, negative = inhibition": "-5.88% (inactive)"}
{"compound": "CC1CSc2nc3sc4c(c3c(=O)n21)CCCC4", "note": "(stereo not given)", "activity, negative = inhibition": "-12.8% (inactive)"}
{"compound": "O=c1[nH]ccc2c(O)cccc12", "activity, negative = inhibition": "-11.8% (inactive)"}
{"compound": "Cn1c(=O)cnc2cnc(Nc3ccccc3)nc21", "activity, negative = inhibition": "-14.9% (inactive)"}
{"compound": "COc1ccc2cc3cc(C(=O)NCCCN4CCOCC4)oc3nc2c1", "activity, negative = inhibition": "-4.17% (inactive)"}
{"compound": "COc1ccc(C(=O)[C@H](Br)[C@H](Br)C(=O)O)cc1", "activity, negative = inhibition": "-14.6% [at 11.4 µM] (inactive)"}
{"compound": "CCOc1ccc(NC(=O)Cn2nnc(C(=O)NCc3ccccc3OC)c2N)cc1", "activity, negative = inhibition": "29.3% (inactive)"}
{"compound": "Cc1cccc(C)c1NC(=O)COc1cccc(/C=N/NC(=O)C(=O)NCc2ccccc2)c1", "activity, negative = inhibition": "3.74% (inactive)"}
{"compound": "COc1ccc(NC(=O)C(=O)NNC(=O)c2cccs2)c(OC)c1", "activity, negative = inhibition": "-15.1% (inactive)"}
{"compound": "N#Cc1cccc(-c2cncnc2NCc2cccnc2)c1", "activity, negative = inhibition": "-9.2% (inactive)"}
{"compound": "COc1ccc(-c2cc(C(=O)Nc3nc4c(C)cccc4s3)c3ccccc3n2)cc1OC", "activity, negative = inhibition": "-7.95% (inactive)"}
{"compound": "C[C@@H](C(=O)NCCF)[C@H]1C[C@]1(C)[C@H](NC(=O)OCc1ccccc1)c1ccccc1", "AC50": "6.31 µM (active)"}
{"compound": "CC(C/C=N/NC(=O)COc1cc(Cl)ccc1Cl)c1ccccc1", "note": "(stereo not given)", "AC50": "0.631 µM (active)"}
{"compound": "CS(=O)(=O)N1CCN(c2ccc(C(=O)NC3C4CC5CC(C4)CC3C5)cc2[N+](=O)[O-])CC1", "note": "(stereo not given)", "activity, negative = inhibition": "-10% (inactive)"}
{"compound": "O=C(CN(Cc1ccco1)C(=O)c1ccccc1)Nc1ccc(Cl)c(Cl)c1", "AC50": "25.1 µM (active)"}
{"compound": "O=C(O)CN(CCN(CC(=O)O)CC(=O)O)CC(=O)O.[Mn]", "activity, negative = inhibition": "9.26% [at 11.4 µM] (inactive)"}
{"compound": "Clc1ncccc1-c1nc2ccccc2n1Cc1ccccc1", "activity, negative = inhibition": "-16.7% (inactive)"}
{"compound": "O=C(C[C@@H]1C=Cc2ccccc2N1C(=O)c1ccccc1)c1ccccc1", "activity, negative = inhibition": "-16.3% [at 11.4 µM] (inactive)"}
{"compound": "Cc1ccc(S(=O)(=O)NCC2CCC(C(=O)O)CC2)cc1", "note": "(stereo not given)", "activity, negative = inhibition": "17.3% (inactive)"}
{"compound": "CC(C)c1nc2oc3ccccc3c(=O)c2c(=O)n1-c1ccccc1", "AC50": "inactive"}
{"compound": "O=C(CCNC(=O)Cn1cnc2ccccc2c1=O)NCC1COc2ccccc2O1", "note": "(stereo not given)", "activity, negative = inhibition": "16.6% (inactive)"}
